A selection: hits, their analogues and other compounds. The true share with any hit is near 28%.
CYP2C9 activ – increases human cytochrome P450 2C9 activity. recombinant CYP2C9, luciferin-H conversion, luminescence; active compounds read high; factor 1 = untreated enzyme, 0 = blocked. activation factor at 5 µM. P11712. 1.4% of 96,000 active;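 active = activation factor of 2 or more for CYP2C9 at a 5 µM dose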;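 also: 0 = sulfaphenazole-blocked wells and 1 = vehicle-only wells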
CYP2C9 inh – inhibitors of human CYP2C9 | 20% of 96,000 active | CYP2C9 Supersomes, luciferin-H conversion, luminescence | inhibition, % at 5 µM | P11712;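 active = blocking of liver enzyme CYP2C9 beyond about 50% at 5 µM, limit read from the data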
CD11b adhes inh – CD11b/CD18-fibrinogen binding inhibition. P05107+P11215. K562 CD11b/CD18 adhesion to fibrinogen, ATPlite luminescence; Mn2+ added to activate the integrin. inhibition, % at 10 µM. 0.54% of 93,000 active;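 active = primary inhibition of 50% or more at 10 µM, then 40% or more on retest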
Target sequence (P05107 whole entry, looked up, other chains not shown): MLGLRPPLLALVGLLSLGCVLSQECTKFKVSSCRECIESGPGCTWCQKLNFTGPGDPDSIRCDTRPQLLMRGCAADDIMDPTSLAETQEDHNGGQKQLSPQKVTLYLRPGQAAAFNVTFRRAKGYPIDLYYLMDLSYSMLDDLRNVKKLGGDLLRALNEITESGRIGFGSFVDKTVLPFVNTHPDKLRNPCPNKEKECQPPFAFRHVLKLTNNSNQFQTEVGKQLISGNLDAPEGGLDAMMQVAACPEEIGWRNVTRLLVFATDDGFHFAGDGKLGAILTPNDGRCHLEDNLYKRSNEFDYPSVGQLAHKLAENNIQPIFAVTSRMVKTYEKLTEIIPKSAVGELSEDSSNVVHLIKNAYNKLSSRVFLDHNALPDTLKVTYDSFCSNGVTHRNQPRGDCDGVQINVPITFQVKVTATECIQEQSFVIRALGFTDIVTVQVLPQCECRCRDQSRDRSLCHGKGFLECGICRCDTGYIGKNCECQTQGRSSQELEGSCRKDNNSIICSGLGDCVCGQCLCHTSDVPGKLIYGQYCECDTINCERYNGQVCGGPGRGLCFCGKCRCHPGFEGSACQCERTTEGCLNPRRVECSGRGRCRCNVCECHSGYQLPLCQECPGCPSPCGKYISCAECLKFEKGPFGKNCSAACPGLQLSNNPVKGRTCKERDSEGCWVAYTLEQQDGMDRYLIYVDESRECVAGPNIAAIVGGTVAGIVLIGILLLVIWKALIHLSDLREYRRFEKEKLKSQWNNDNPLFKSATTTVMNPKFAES
CD11b adhes enh – enhancers of human CD11b/CD18 binding to fibrinogen; P05107+P11215; 0.07% of 93,000 active; activation, % at 10 µM; K562 CD11b/CD18 adhesion to fibrinogen, ATPlite luminescence;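 active = 10 µM primary screen giving 50% or more activity, confirmed by 40% or more on retest at that dose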
CYP2C19 inhib – blocks human cytochrome P450 2C19; P33261; 21% of 96,000 active; CYP2C19 Supersomes, luciferin-H EGE luminescence, 30 min; AID 778; inhibition, % at 5 µM;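 active = CYP2C19 inhibition above a set limit at 5 µM in the primary screen, cut at about 50% in these data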;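 also: plate controls were negative control wells for no effect and 2.5 mM tranylcypromine positive control for full effect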
CYP2C19 act – cytochrome P450 2C19 (human) activation; P33261; recombinant CYP2C19, luciferin-H EGE luminescence; active compounds read high; 0 = fully inhibited enzyme, 1 = untreated enzyme; activation factor at 5 µM; 96,000 tested, under 10 active; AID 1025;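 active = activation factor of at least 2 at 5 µM in the primary screen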;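 also: 0 = wells with 2.5 mM tranylcypromine and 1 = vehicle-only wells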
* = called active by the depositor; . = no result given.

SMILES	CYP2C9 activ	CYP2C9 inh	CD11b adhes inh	CD11b adhes enh	CYP2C19 inhib	CYP2C19 act
CCOC(=O)c1ccccc1NCN1C(=O)CSC1=O	1.2	-18.8	-36.7	2.0	-7.2	1.1
CCOC(=O)N1CCN(C(=O)c2cnn3ccccc23)CC1	0.9	5.3	-16.5	-2.6	42.8	0.6
CC(C)(C)NC(=O)NC(=O)CSc1nnc(-c2ccccc2F)n1N	0.9	6.2	-4.5	-1.5	3.1	1
O=C(Nc1ccccc1C(=O)NCc1ccco1)c1ccccc1	0.3	73.8*	-3.5	-0.4	54.3*	0.5
CN1C(=O)c2ccccc2Sc2ccc(NC(=O)NC3CC3)cc21	0.7	30.9	.	.	-4.8	1
CCCCOc1ccc(/C=c2\sc3ncnn3c2=O)cc1	0.9	10.5	26.7	-3.7	-1.6	1
CC1(C)C2CCC1(C)C(NC(=O)CCN1CCCCC1)C2 (centres undefined)	0.4	61.6*	-3.7	-0.9	27.6	0.7
CCOC(=O)c1cc2sccc2n1CC(=O)OC(C)C	0.1	88.3*	7.9	-6.7	96.6*	0
CCOC(=O)c1c(NC=O)sc2c1CCC2	1.4	-38.0	-18.1	-1.0	-7.1	1.1
Cn1c(Cc2cccs2)nnc1SCc1nc2ccccc2[nH]1	1	2.7	5.0	-1.2	58.7*	0.4
CCc1ccc(S(=O)(=O)NCc2cn3c(C)csc3n2)s1	1.2	-20.3	4.2	-0.8	77.7*	0.2
Cc1onc(-c2ccccc2Cl)c1C(=O)NCc1ccc(S(N)(=O)=O)cc1	0.6	44.6	0.9	-1.9	12.4	0.9
Cc1ccc(NC(=O)c2ccc(COc3ccc4c(c3)CCC4)cc2)c(C)c1	.	.	-10.2	68.9	.	.
O=S(=O)(NCc1cccnc1)c1ccc(Cl)c(Cl)c1Cl	1.2	-20.6	47.5	-0.9	87.8*	0.1
O=C1CC(c2ccc(Cl)cc2)n2nc(N3C(=O)c4ccccc4C3=O)nc2N1 (centres undefined)	0.7	32.1	1.6	-0.2	28.8	0.7
Cc1ccc(-c2cc(NC(=O)CCl)n(-c3ccccc3)n2)cc1	0.3	75.0*	-10.1	-0.5	96.4*	0
NC(=O)c1ccc(NC(=O)CSC2=Nc3ccccc3C3CC=NN23)cc1 (centres undefined)	0.8	21.5	6.2	-2.5	-3.6	1
CCCCC(c1nnnn1C1CCCC1)N1CCN(C2CCCC2)CC1 (centres undefined)	0.7	32.8	-5.1	1.7	46.5	0.5
COc1ccc(/C=C/C(=O)c2ccccc2)cc1COc1ccc(F)cc1	0.4	64.8*	.	.	16.2	0.8
COC(=O)CSc1nsc(SCC(=O)OC)c1C#N	0.8	22.8	-17.0	2.7	53.8*	0.5
CCOc1cc(S(=O)(=O)N2CCOCC2)ccc1F	1.4	-41.3	-12.3	-0.7	57.0*	0.4
COCC(=O)N1CCC(n2nnc3cc(F)ccc32)CC1	1	1.2	.	.	1.7	1
CN(CC(=O)Nc1ccc(C#N)cc1)Cc1ccc(Cl)cc1Cl	0.1	90.2*	12.2	-2.1	93.9*	0.1
CC(C)(C)c1ccc(C(=O)N/C(=C\c2cccs2)C(=O)NCc2ccco2)cc1	0.4	56.5*	-19.9	0.8	6.7	0.9
CCN1C(=O)/C(=C\c2ccco2)C(C(=O)OC)=C1C	0.6	35.2	-2.0	0.7	22.9	0.8
SMILES	CYP2C9 activ	CYP2C9 inh	CD11b adhes inh	CD11b adhes enh	CYP2C19 inhib	CYP2C19 act
Cc1ccc(OC(=O)CCC(=O)OCCCC(F)(F)C(F)(F)F)cc1	1.1	-7.3	-1.0	-0.3	-13.7	1.1
CCOc1ccc(C(=O)N[C@H](C(=O)O)C(C)C)cc1	0.9	11.2	49.9	-2.8	6.1	0.9
COC(=O)c1ccc(COc2ccccc2/C=N/NS(=O)(=O)c2ccccc2)cc1	0.8	23.1	0.1	-2.7	7.2	0.9
Cc1cccc(NC(=S)N(c2ccccc2)C(C)C)c1C	.	.	5.6	-3.1	.	.
CCC(=O)Nc1nc(-c2ccc3c(c2)OCCO3)cs1	1.1	-9.3	15.4	0.5	2.7	1
N=c1c2c(-c3ccccc3)c(-c3ccccc3)n(Cc3ccccc3)c2ncn1CCCn1ccnc1	0.4	58.3*	.	.	81.6*	0.2
Cc1ccc(NCCc2ccc(C)nc2)cc1	0.8	22.4	-0.8	-2.3	96.3*	0
CCCCn1c(SCC(=O)N2CCOCC2)nnc1-c1cccs1	0.4	62.1*	.	.	13.0	0.9
Cn1c(=O)c(C(=O)CSc2nncs2)c(N)n(Cc2ccccc2)c1=O	0.4	62.1*	-8.4	0.9	90.7*	0.1
O=S(=O)(c1ccc(Nc2ccc3c(c2)OCO3)nc1)N1CCOCC1	0.2	78.1*	1.7	-1.0	7.7	0.9
Cn1c(C(=O)O)c(CC(=O)Nc2ccc3c(c2)OCCO3)c2ccccc21	0.3	65.0*	7.3	6.6	59.2*	0.4
CS(=O)(=O)N(CC(=O)N1CCCCCC1)Cc1ccc(Cl)cc1	0.6	36.3	-8.5	0.3	93.4*	0.1
Cn1cnnc1SCC(=O)N1CCC(Cc2ccccc2)CC1	1	1.0	1.5	-3.8	77.1*	0.2
Cc1ccccc1NC(=O)C1CCCN(S(=O)(=O)c2c(C)noc2C)C1 (centres undefined)	1	2.0	-14.6	-4.1	9.3	0.9
Cn1c(C(=O)N2CCc3ccccc3C2)cc2c(=O)n3ccccc3nc21	0.5	49.1	.	.	65.8*	0.3
COc1cc2c(cc1OC)CN(S(C)(=O)=O)CC2	0.9	7.5	4.2	1.6	8.6	0.9
c1ccc(Cn2c(-c3ccco3)nc3nc4ccccc4nc32)cc1	0.9	9.2	9.6	0.0	-0.5	1
COc1cc(OC)cc(C(=O)N2CCC(n3c(C)nc4cc(F)ccc43)CC2)c1	0.3	67.3*	6.7	-0.8	14.9	0.9
CCC(CC)C(=O)Nc1cccc(-c2nc3ccccc3o2)c1	0.3	65.6*	7.1	8.6	58.6*	0.4
O=C(NCCc1ccccc1)c1ccc2nc(-c3ccco3)c(-c3ccco3)nc2c1	0	97.9*	35.9	4.7	93.6*	0.1
Brc1c(CSc2nncn2-c2ccccc2)nc2sccn12	1.1	-12.3	.	.	20.8	0.8
CC(C)Sc1nc2c(c(=O)n1C)SC(C)C2 (centres undefined)	0.6	41.0	2.8	-2.9	18.4	0.8
CCN1C(=O)/C(=C/c2ccc(C)s2)NC1=S	0.4	58.7*	-4.2	-0.7	38.5	0.6
O=C(O)c1ccc(NS(=O)(=O)c2ccc3c(c2)OCCO3)cc1	1.2	-18.9	3.8	-0.6	-16.7	1.2
COc1cccc(C2N(c3cccc(Cl)c3)C(=O)C3CCCN32)c1OC (centres undefined)	0.3	69.8*	-2.7	2.7	78.0*	0.2
COC(=O)C1=C(C)Nc2ncnn2C1c1ccc(OC(=O)c2ccccc2)cc1 (centres undefined)	1.2	-22.3	-1.8	19.4	40.3	0.6
CCOC(=O)C1=C(C)Nc2ncnn2C1c1ccc2c(c1)OCO2 (centres undefined)	0.4	61.7*	-1.6	4.9	50.1*	0.5

Assay outcomes: PubChem BioAssay, Sanford-Burnham Center for Chemical Genomics
